This is an account of results in PubChem BioAssay (NCATS).

Test [1] is described as follows: Quantitative highthroughput screen to assess conditional lethalithy of NOMO1 cells grown in RPMI1640 with untreated serum (RPMI+s) (AID 1963876). Also: nearly all actives have a fitted effect of over 35% in size.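 As to viability: 100% = DMSO wells and 0% = empty wells without cells.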 A digest of the protocol:
(§1)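 Each medium arm—HPLM with 10% dialyzed FBS, or RPMI1640 with 5 mM glucose and 10% untreated or dialyzed FBS—was screened against an 11-point, 3-fold compound titration for 48 h at 37 °C, with CellTiter-Glo luminescence as endpoint.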

Test [2] in a line: Quantitative highthroughput screen to assess conditional lethalithy of NOMO1 cells grown in RPMI1640 with dialyzed fetal bovine serum (RPMI+ds) (AID 1963877). Also: nearly all actives have a fitted effect of over 30% in size.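 As to viability: series mostly up to about 46 µM; 100% = DMSO control wells and 0% = empty wells.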 A digest of the protocol: as §1
Test [3] in a line: Quantitative highthroughput screen to assess conditional lethalithy of P12 Ichikawa cells grown in RPMI1640 with dialyzed fetal bovine serum (RPMI+ds) (AID 1963880). Also: nearly all actives have a fitted effect of over 35% in size.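 As to viability: 100% = DMSO wells and 0% = empty wells on each plate.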 Conditions: Potency: P12-Ichikawa viability. A digest of the protocol:
as §1

Test [4] is described as follows: Quantitative highthroughput screen to assess conditional lethalithy of P12 Ichikawa cells grown in RPMI1640 with untreated serum (RPMI+s) (AID 1963881). Also: nearly all actives have a fitted effect of over 35% in size.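 As to viability: series mostly up to about 46 µM; 100% = DMSO wells and 0% = empty wells without cells.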 Conditions: Potency: viability. A digest of the protocol:
as §1

Test [5] in a line: Quantitative highthroughput screen to assess conditional lethalithy of SEM cells grown in RPMI1640 with unreated serum (RPMI+s) (AID 1963883). Also: nearly all actives have a fitted effect of over 35% in size.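 As to viability: 100% = DMSO wells and 0% = empty wells without cells.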 A digest of the protocol:
as §1

Test [6] in a line: Quantitative highthroughput screen to assess conditional lethalithy of SEM cells grown in RPMI1640 with dialyzed fetal bovine serum (RPMI+ds) (AID 1963884). Also: nearly all actives have a fitted effect of over 35% in size.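 As to viability: series mostly up to about 46 µM; 100% = DMSO control wells and 0% = empty wells without cells.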 A digest of the protocol:
as §1

Test [7] in a line: Cellular viability qHTS for adrenocortical cancer (ACC) cell line SW-13 (AID 1963989). Also: nearly all actives have a fitted effect of over 65% in size.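 As to activity (max response): cells grown in serum-free medium with ITS supplement; % is scaled to controls: 0 for no effect and ±100 for the full control effect.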 Conditions: SW-13 ACC cells viability, CellTiter-Glo, 48 h; activity (max response): stronger effect = lower value. A digest of the protocol:
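IC50 and maximal-response values come from four-parameter logistic fits of titration data. SW-13 cells in serum-free medium received compounds (up to 46 uM final) for 48 h before CellTiter-Glo luminescence.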
In general terms: Quantitative high-throughput screening tests each substance at several concentrations.

A short description of test [8]: Cellular viability qHTS for adrenocortical cancer (ACC) cell line NCI-H295R (AID 1963990). Also: nearly all actives have a fitted effect of over 60% in size. A digest of the protocol:
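Adrenocortical carcinoma cells, suspended at 300 000 cells/mL in serum-free DMEM plus ITS, rested overnight before pin transfer of compound. After two days' incubation, ATP-dependent luminescence was recorded and curve-fitted.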

Test [9] can be described thus: Quantitative highthroughput screen to assess conditional lethalithy of SEM cells grown in Human Plasma-Like Medium with dialyzed fetal bovine serum (HPLM+ds) (AID 1963882). Also: nearly all actives have a fitted effect of over 35% in size. As to viability: series mostly up to about 46 µM. A digest of the protocol:
as §1

A short description of test [10]: Quantitative highthroughput screen to assess conditional lethalithy of P12 Ichikawa cells grown in Human Plasma-Like Medium with dialyzed fetal bovine serum (HPLM+ds) (AID 1963879). Also: nearly all actives have a fitted effect of over 35% in size. As to viability: series mostly up to about 46 µM. The conditions noted are these: Potency: viability. A digest of the protocol: as §1
The nature of test [11]: Quantitative highthroughput screen to assess conditional lethalithy of NOMO1 cells grown in Human Plasma-Like Medium with dialyzed fetal bovine serum (HPLM+ds) (AID 1963878). Also: nearly all actives have a fitted effect of over 35% in size.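 As to viability: 100% = DMSO wells and 0% = empty wells on each plate.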 A digest of the protocol: as §1

Where “and” joins values, the source holds several entries; their conditions need not be identical. Identical values can stand only once. Records with an inconclusive call do not appear. Unmarked numbers belong to inactive results. Calls of active or inactive are those of the source. Calls follow the shape of the dose curve; as a rule, active = well fitted curve in the direction sought with a large enough effect; inconclusive = small, poorly fitted or top-dose-only effect, or another doubt; inactive = no such curve, though single readings can be large; an effect the other way counts as inactive or inconclusive.
Potency is read from the fitted curve at half-maximal effect.

`COc1ccc(-c2coc3cc(O)cc(O)c3c2=O)cc1`: the Potency entry in [1], in test [2], in test [3], in test [4], in test [5] and in test [6] was “inactive” each time. Further, the Potency was 31.6 µM (active) in [7] and 28.2 µM (active) in test [8].
Regarding `O=C(C=Cc1ccc(/C=C/C(=O)Nc2ccc(C3=NCCN3)cc2)cc1)Nc1ccc(C2=NCCN2)cc1`, the Potency entry in test [1], in [2], in test [3], in [4] and in test [9] was “inactive” throughout.
For the compound `CC(=O)O[C@]1(C(C)=O)CC[C@H]2[C@@H]3C=C(C)C4=CC(=O)CC[C@]4(C)[C@@H]3CC[C@@]21C`, the Potency result in test [1], in test [2], in [10], in [3], in test [4] and in test [5] was “inactive” each time. In test [6], the Potency entry was “inactive”.
As to `CC[C@H](CO)Nc1nc(NCc2ccccc2)c2ncn(C(C)C)c2n1`, the Potency entry in [1], in test [2], in [10], in test [3], in test [4] and in [9] was “inactive” throughout. In addition, the Potency in [8] was 31.6 µM (active).
Consider `COc1cc(Nc2ncc(F)c(Nc3ccc4c(n3)NC(=O)C(C)(C)O4)n2)cc(OC)c1OC`, for which the Potency was 5.9 µM (active) in [1]; 9.35 µM (active) in test [2]; 4.18 µM (active) in [10]; 5.26 µM (active) in test [4]; 1.66 µM (active) in test [9]; 1.48 µM (active) in test [5]. For the same compound, in test [6], the Potency is 1.66 µM (active).
`COc1ccc2cc1Oc1ccc(cc1)C[C@H]1c3cc(c(OC)cc3CCN1C)Oc1c(OC)c(OC)cc3c1[C@H](C2)N(C)CC3`: the Potency entry in test [1], in [2] and in [9] was “inactive” in each case.
As to `O=c1c(-c2ccc(O)cc2)coc2cc(O[C@@H]3O[C@H](CO)[C@H](O)[C@H](O)[C@H]3O)ccc12`, the Potency entry in test [1], in [2], in [3] and in [4] was “inactive” throughout. The Potency in [9] was 14.8 µM (active).
Consider `CC=CCC=CCCC(=O)[C@H]1O[C@@H]1C(N)=O`, for which the Potency result in test [1], in test [2], in test [3] and in test [4] was “inactive” throughout.
Regarding `CCc1ccc(CCOc2ccc(CC3SC(=O)NC3=O)cc2)nc1` (stereo not drawn), the Potency result in [1], in test [2], in [10], in [4], in test [9] and in [5] was “inactive” each time. In addition, in [7], the activity (max response) is 0.771% and -12.6%.
`CC(=O)O[C@@]12CO[C@H]1C[C@H](O)[C@@]1(C)C(=O)[C@H](O)C3=C(C)[C@@H](OC(=O)C(O)[C@@H](NC(=O)OC(C)(C)C)c4ccccc4)C[C@@](O)([C@@H](OC(=O)c4ccccc4)[C@@H]21)C3(C)C` (stereo partly drawn): the Potency entry in test [1], in test [2], in test [9], in test [5] and in [6] was “inactive” throughout.
In the case of `COc1ccc(Nc2nccc(NCCO)n2)cc1`, the Potency result in [1], in test [2], in test [10], in test [4], in test [9] and in test [5] was “inactive” throughout. The Potency result in test [6] and in test [8] was “inactive” throughout. Also, the activity (max response) in test [7] is 5.92%.
Regarding `O=C(c1ccc(C=Cc2n[nH]c3ccccc23)cc1)N1CCNCC1`, the Potency in test [1] was 0.469 µM (active); in [2], 0.935 µM (active); in [10], 0.935 µM (active); in [5] it was 0.166 µM (active).
As for `O=c1c(-c2ccc(O)cc2)coc2cc(O)cc(O)c12`, the Potency result in [1], in [2], in test [10], in [4], in [6] and in test [8] was “inactive” each time.
On to `OC[C@H]1O[C@@H](Oc2ccc(O)cc2)[C@H](O)[C@@H](O)[C@H]1O`, for which the Potency result in test [1], in test [2], in [10], in [3], in test [4] and in test [9] was “inactive” in each case. The Potency entry in test [6] was “inactive”.
With `CC(COc1ccccc1)N(CCCl)Cc1ccccc1` (stereo not drawn), the Potency in test [1] was 0.166 µM (active); in test [11], 0.209 µM (active); in [10] it was 2.35 µM (active); in test [3] it was 2.96 µM (active); in [4], 2.64 µM (active). The Potency result in [9], in test [5], in test [6] and in [8] was “inactive” each time. Further, in test [7], the activity (max response) was -3.42%.
On to `CNC(=O)c1ccccc1Sc1ccc2c(C=Cc3ccccn3)n[nH]c2c1`, for which the Potency in test [1] is 2.35 µM (active); in [11], 4.18 µM (active); in test [5], 5.26 µM (active); in [6] it was 4.69 µM (active).
In the case of `COc1ccc(-c2cc(=O)c3c(O)cc(O[C@@H]4O[C@H](CO[C@@H]5O[C@@H](C)[C@H](O)[C@@H](O)[C@@H]5O)[C@@H](O)[C@H](O)[C@@H]4O)cc3o2)cc1O`, the Potency result in test [1], in [11], in test [10], in test [3], in [4] and in test [9] was “inactive” throughout. The Potency result in [5] and in test [6] was “inactive” in each case.
In the case of `CN(C)N=Nc1nc[nH]c1C(N)=O`, the Potency entry in test [1], in [11] and in test [9] was “inactive” throughout. For the same compound, the Potency in [10] is 2.64 µM (active); in [4], 2.09 µM (active); in test [6] it was 0.833 µM (active).
For `C[C@H]1O[C@@H](n2cc(F)c(=O)[nH]c2=O)[C@H](O)[C@H]1O`, the Potency result in test [1], in [10], in [3] and in test [4] was “inactive” each time.
Regarding `O=C(CS(=O)Cc1ccco1)NCC=CCOc1cc(CN2CCCCC2)ccn1` (stereo not drawn), the Potency entry in test [1], in test [11], in test [10], in [3], in [4] and in test [9] was “inactive” in each case. The Potency result in test [5] and in test [6] was “inactive” throughout.
Turning to `COc1cc2c(cc1OC)CN(CCc1ccc(NC(=O)c3cccc4c(=O)c5cccc(OC)c5[nH]c34)cc1)CC2`, the Potency in test [1] was 4.69 µM (active); in [11], 1.32 µM (active); in test [10] it was 1.18 µM (active); in test [3], 2.96 µM (active); in test [4], 3.72 µM (active); in test [9] it was 4.18 µM (active). Moreover, the Potency in [5] is 1.05 µM (active). In [7], the activity (max response) is -3.54%. Also, the Potency result in test [8] was “inactive”.
